# Of roughly 7,900 targets only a part is listed; those with a hit were picked by preference. About 0.6% of all pairs of compound and target were hits. A number with no mark means an inactive call.
# Columns and labels:
# Assay in all cases: log2 fold change, soluble protein after heating vs DMSO (PISA); higher = thermal stabilisation; K562 cells, 10 uM, 30 min; active = over 0.2 and 3.5 SD of the protein, either way, in both replicates (recomputed)
# [1] = compound: CC1=C(C=C(C=C1)NC(=O)C2=CC(=CC=C2)C(C)(C)C#N)NC3=CC4=C(C=C3)N=CN(C4=O)C
# Outline: (§1)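 K562 cells at 2×10^6 cells/mL were treated for 30 min with 10 μM compound, and aliquots were heated for 3 min over 48°C-58°C before pooling. Extraction used PBS with 0.5% NP-40 at 4°C, and soluble protein was the supernatant after 21,000xg for 90 min, measured by TMTpro 16plex LC-MS/MS with channel sums equalised. Thermal stability values, relative to control samples and from duplicates, are log2 fold changes.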
# [2] = compound: CC1=C(C=C(C=C1)NC(=O)C2=CC(=CC=C2)N(C)C)NC(=O)C3=CC=C(C=C3)O
# Outline: as §1
# [3] = compound: CC1=CC=C(C=C1)SC2=C3C=C(SC3=CN=C2)C(=O)N
# Outline: as §1
# [4] = compound: CC1=NC(=CC=C1)C2=C(N=C(N2)C(C)(C)C)C3=CC4=NC=CN=C4C=C3
# Outline: as §1
# Nexturastat A = compound: CCCCN(Cc1ccc(C(=O)NO)cc1)C(=O)Nc1ccccc1 [Nexturastat A]
# Outline: as §1
# vemurafenib = compound: CCCS(=O)(=O)Nc1ccc(F)c(C(=O)c2c[nH]c3ncc(-c4ccc(Cl)cc4)cc23)c1F [vemurafenib]
# Outline: as §1
# [5] = compound: CCCS(=O)(=O)Nc1ccc(F)c(C(=O)c2c[nH]c3ncc(Cl)cc23)c1F
# Outline: as §1
# [6] = compound: CCCc1cc(C)[nH]c(=O)c1CNC(=O)c1cc(-c2ccnc(N3CCN(C)CC3)c2)cc2c1cnn2C(C)C
# Outline: as §1
# givinostat = compound: CCN(CC)Cc1ccc2cc(COC(=O)Nc3ccc(C(=O)NO)cc3)ccc2c1 [givinostat]
# Outline: as §1
# barasertib = compound: CCN(CCCOc1ccc2c(Nc3cc(CC(=O)Nc4cccc(F)c4)[nH]n3)ncnc2c1)CCOP(=O)(O)O [barasertib]
# Outline: as §1
# Chain of UniProt Q9Y4K4 (Q9Y4K4 whole entry, looked up): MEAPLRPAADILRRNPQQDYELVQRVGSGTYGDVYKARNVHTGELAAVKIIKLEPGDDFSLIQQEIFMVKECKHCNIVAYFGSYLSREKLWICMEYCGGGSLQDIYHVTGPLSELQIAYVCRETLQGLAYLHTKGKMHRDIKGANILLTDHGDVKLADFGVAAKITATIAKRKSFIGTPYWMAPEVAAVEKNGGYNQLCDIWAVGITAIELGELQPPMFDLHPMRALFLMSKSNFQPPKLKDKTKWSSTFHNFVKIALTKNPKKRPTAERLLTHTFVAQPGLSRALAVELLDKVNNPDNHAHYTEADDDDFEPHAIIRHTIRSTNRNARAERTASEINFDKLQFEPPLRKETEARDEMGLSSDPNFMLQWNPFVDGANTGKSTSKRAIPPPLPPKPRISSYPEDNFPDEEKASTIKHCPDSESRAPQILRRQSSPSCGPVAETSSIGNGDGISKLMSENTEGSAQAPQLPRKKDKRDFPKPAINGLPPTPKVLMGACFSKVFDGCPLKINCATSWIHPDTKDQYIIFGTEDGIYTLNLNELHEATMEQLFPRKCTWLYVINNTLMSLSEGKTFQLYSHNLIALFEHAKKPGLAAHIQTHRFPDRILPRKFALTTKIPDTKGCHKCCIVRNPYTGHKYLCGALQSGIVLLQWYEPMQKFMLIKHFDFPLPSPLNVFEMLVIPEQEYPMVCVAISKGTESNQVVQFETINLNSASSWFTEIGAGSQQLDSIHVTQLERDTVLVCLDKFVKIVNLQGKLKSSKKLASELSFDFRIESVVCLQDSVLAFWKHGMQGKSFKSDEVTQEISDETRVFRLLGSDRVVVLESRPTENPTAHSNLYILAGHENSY
# Chain of UniProt P48449 (P48449 whole entry, looked up): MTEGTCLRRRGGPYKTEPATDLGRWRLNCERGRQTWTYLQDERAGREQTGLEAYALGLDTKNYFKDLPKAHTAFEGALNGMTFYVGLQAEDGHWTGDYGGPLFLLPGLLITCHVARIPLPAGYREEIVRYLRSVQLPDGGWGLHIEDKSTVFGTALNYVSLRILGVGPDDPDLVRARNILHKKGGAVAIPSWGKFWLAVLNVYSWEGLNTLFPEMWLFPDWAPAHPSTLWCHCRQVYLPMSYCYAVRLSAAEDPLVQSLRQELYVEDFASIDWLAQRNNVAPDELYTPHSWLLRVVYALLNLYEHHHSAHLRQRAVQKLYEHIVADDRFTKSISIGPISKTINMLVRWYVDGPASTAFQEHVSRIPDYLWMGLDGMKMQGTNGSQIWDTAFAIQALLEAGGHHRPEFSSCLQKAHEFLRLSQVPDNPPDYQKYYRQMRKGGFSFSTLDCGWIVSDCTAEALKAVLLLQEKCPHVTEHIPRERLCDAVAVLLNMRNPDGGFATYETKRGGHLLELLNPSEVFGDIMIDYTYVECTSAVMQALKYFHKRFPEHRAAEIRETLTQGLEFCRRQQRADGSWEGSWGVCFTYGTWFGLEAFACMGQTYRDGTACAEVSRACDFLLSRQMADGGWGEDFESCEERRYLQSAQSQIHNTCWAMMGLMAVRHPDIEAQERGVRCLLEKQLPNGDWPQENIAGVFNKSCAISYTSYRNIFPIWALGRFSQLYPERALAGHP
# Chain of UniProt P52732 (P52732 whole entry, looked up): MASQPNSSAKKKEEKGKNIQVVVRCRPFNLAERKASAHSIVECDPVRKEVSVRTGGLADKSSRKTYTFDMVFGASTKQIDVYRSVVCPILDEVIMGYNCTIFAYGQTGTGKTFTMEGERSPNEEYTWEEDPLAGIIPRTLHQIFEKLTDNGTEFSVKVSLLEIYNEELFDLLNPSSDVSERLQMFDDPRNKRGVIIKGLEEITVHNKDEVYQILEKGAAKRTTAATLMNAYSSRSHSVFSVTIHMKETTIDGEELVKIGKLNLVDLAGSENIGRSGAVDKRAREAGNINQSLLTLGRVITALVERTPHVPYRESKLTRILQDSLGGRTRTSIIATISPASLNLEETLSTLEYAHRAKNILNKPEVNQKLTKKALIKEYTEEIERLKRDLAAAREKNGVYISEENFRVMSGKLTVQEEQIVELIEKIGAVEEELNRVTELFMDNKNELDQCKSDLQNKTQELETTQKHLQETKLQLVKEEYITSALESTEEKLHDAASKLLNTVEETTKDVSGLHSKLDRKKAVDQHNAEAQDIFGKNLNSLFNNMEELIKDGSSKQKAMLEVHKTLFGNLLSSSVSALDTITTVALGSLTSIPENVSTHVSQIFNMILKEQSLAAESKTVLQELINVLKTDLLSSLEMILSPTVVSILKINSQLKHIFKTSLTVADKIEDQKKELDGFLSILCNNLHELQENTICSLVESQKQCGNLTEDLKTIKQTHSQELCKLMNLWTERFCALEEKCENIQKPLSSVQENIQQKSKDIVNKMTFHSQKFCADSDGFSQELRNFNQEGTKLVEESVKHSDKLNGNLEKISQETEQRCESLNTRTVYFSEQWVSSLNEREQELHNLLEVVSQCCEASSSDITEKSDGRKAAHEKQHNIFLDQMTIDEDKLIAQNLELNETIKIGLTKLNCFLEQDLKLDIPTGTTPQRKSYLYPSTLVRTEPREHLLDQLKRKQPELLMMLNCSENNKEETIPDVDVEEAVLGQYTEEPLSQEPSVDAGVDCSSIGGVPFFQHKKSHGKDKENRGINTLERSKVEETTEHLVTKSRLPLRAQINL
# Chain of UniProt A1L0T0 (A1L0T0 whole entry, looked up): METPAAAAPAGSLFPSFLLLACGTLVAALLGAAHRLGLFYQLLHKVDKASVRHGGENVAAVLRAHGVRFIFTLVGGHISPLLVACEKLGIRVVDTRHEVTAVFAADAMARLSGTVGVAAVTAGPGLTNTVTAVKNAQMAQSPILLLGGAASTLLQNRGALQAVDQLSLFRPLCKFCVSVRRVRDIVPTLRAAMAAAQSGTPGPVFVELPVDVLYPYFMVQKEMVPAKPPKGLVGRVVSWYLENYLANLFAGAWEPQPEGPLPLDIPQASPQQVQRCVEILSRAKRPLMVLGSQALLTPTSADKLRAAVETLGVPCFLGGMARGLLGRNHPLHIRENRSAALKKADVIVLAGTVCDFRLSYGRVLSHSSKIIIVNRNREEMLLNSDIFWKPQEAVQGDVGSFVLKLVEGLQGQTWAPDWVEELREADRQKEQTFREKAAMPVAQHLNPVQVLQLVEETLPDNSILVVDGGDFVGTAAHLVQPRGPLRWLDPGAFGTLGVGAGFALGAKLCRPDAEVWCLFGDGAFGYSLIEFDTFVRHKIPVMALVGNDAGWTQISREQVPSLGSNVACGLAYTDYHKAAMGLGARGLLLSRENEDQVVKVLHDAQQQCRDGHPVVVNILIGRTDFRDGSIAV
# Chain of UniProt Q9NQG6 (Q9NQG6 whole entry, looked up): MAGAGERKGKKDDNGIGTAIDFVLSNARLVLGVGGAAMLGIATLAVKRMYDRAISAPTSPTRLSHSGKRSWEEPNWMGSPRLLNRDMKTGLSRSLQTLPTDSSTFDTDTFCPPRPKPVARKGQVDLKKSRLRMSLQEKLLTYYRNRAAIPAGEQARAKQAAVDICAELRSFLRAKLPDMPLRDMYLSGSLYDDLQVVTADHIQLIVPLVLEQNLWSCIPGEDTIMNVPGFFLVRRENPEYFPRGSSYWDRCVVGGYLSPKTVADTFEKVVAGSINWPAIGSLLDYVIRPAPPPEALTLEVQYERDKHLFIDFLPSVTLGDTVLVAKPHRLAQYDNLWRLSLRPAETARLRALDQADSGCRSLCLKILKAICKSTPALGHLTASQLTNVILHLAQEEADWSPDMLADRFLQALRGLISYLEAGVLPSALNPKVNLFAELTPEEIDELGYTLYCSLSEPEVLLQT
# Chain of UniProt Q07820 (Q07820 whole entry, looked up): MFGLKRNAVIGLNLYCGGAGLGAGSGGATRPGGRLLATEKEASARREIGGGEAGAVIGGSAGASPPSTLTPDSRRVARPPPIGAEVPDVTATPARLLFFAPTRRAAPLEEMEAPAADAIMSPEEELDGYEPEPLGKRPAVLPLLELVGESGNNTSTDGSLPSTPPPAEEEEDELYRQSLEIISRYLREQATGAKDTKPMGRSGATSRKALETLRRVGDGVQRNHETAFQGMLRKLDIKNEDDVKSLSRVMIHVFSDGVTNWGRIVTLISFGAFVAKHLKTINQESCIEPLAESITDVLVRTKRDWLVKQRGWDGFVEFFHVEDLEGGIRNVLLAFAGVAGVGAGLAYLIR
# Chain of UniProt P22692 (P22692 whole entry, looked up): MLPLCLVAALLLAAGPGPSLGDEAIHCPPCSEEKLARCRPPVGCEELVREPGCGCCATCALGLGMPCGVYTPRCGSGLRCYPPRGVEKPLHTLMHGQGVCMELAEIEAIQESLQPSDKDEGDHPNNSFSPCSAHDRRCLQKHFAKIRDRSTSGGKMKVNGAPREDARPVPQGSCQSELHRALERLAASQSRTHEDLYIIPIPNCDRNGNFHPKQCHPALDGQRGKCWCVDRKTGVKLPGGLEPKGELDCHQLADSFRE
# Chain of UniProt P29966 (P29966 whole entry, looked up): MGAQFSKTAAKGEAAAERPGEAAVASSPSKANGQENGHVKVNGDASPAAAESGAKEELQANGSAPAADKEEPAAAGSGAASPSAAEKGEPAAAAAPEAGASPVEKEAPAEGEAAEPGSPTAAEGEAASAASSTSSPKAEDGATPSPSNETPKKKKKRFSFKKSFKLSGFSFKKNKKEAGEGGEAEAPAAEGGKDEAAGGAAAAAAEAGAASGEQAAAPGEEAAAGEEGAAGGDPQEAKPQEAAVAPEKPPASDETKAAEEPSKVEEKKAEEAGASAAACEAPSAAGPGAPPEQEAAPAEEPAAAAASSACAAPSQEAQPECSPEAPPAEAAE
# Chain of UniProt P18065 (P18065 whole entry, looked up): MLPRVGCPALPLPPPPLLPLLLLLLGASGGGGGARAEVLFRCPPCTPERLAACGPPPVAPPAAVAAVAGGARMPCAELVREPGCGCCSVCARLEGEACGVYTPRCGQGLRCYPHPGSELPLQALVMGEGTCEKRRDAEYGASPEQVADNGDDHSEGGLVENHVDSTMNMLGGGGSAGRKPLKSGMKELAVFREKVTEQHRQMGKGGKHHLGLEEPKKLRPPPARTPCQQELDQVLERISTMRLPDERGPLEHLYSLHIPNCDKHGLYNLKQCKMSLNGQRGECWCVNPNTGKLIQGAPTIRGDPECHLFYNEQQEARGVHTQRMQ
Target,log2 fold change [1],log2 fold change [2],log2 fold change [3],log2 fold change [4],log2 fold change (Nexturastat A),log2 fold change (vemurafenib),log2 fold change [5],log2 fold change [6],log2 fold change (givinostat),log2 fold change (barasertib)
MAP4K5 (UniProt Q9Y4K4),0.01,0.082,0.025,-0.012,-0.042,-0.025,-0.008,-0.047,-0.024,0.1
KPNA6 (UniProt O60684),-0.06,-0.02,-0.014,-0.063,0.156,-0.09,0.078,0.068,0.018,0.047
LSS (UniProt P48449),-0.032,-0.122,-0.071,0.054,0.012,0.03,0.073,0,0.766 (active),0.382
LTV1 (UniProt Q96GA3),0.044,-0.04,-0.04,-0.035,0.248,-0.075,-0.008,-0.011,-0.025,-0.075
IGFBP4 (UniProt P22692),0.044,0.207,0.026,0.003,0.019,0.084,-0.08,-0.193,-0.007,0.013
MAPKAPK5 (UniProt Q8IW41),0.004,-0.02,-0.015,0.013,0.003,0.028,0.11,0.038,0.225,-0.03
KIF11 (UniProt P52732),-0.032,-0.119,-0.005,-0.033,0.155,0.071,0.077,0.076,0.09,0.049
LARP4 isoform 4 (UniProt Q71RC2),0.066,0.005,-0.041,-0.002,0.251,-0.017,0.018,0.054,0.04,-0.053
LRBA (UniProt P50851),-0.011,0,-0.011,0.001,-0.046,0.01,0.031,-0.025,0.008,0.038
MARCKS (UniProt P29966),-0.001,-0.066,0.01,0.072,-0.104,0.047,-0.004,0.252,-0.096,0.005
IGFBP2 (UniProt P18065),-0.154,0.173,0.201,0.349,0.106,0.262,-0.003,-0.409,0.056,0.012
KIF1B isoform 4 (UniProt O60333),-0.07,0.058,0.008,0.024,0.024,0.002,0.043,0.018,0.122,0.073
ILVBL (UniProt A1L0T0),-0.021,-0.052,0.005,-0.051,0.007,0.037,0.049,0.004,-0.002,0.021
KPNA4 (UniProt O00629),0.016,0.007,0.017,0.045,-0.008,0.031,0.038,0.023,0.006,0.007
MIEF1 (UniProt Q9NQG6),0.054,0.009,0.023,0.13,-0.067,-0.02,0.019,0.008,-0.044,0.015
MCL1 (UniProt Q07820),-0.022,-0.047,0.048,0.048,0.08,-0.057,-0.164,0.084,0.075,-0.027

# — the supplement of paper PMC10849652
